Laboratory results as given in PubChem BioAssay (NCATS).
Records with an inconclusive call do not appear. A call without a number means that no potency is given here. Calls of active or inactive are those of the source. Unless noted, calls come from the whole dose curve; as a rule, active = well fitted curve in the direction sought with a large enough effect; inconclusive = small, poorly fitted or top-dose-only effect, or another doubt; inactive = no such curve, though single readings can be large; an effect the other way counts as inactive or inconclusive. Where a SMILES comes first, the peptide text is derived from it.

How the values were obtained:
[1] = qHTS to identify inhibitors of the type 1 interferon - major histocompatibility complex class I in skeletal muscle: primary screen against the NCATS Mechanism Interrogation Plate v5.0 (MIPE) Libary (AID 1347411); settings: iHSKM cells + IFN-b, HiBiT-tagged MHC-I luminescence, 24 h; series mostly up to 45.8 µM; note: nearly all actives have a fitted effect of over 65% in size; note: potency is the fitted concentration of half-maximal effect
In short: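 Cells were genome-edited human myoblasts carrying a HiBit tag on endogenous HLA-B. They were treated with IFN-beta (4.0 ng/ml) and titrated compounds (top 46 uM) for 24 hrs before lytic HiBiT detection.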

[2] = Primary qHTS for inhibitors of nuclear receptor binding SET domain protein 2 (NSD2) in an isogenic RCH-ACV NSD2 p.E1099K mutant (9B) (AID 1645876); settings: RCH-ACV NSD2 E1099K (9B) viability, CellTiter-Glo, 72 h; series mostly up to 44.9 µM; note: nearly all actives have a fitted effect of over 70% in size; note: potency is the fitted concentration of half-maximal effect
[3] = Primary qHTS for inhibitors of nuclear receptor binding SET domain protein 2 (NSD2) in an RCH-ACV wild type WT cells (2C) (AID 1645877); settings: RCH-ACV (leukaemia line) NSD2 WT (2C) viability, CellTiter-Glo, 72 h; series mostly up to 44.9 µM; note: nearly all actives have a fitted effect of over 70% in size; note: potency is the fitted concentration of half-maximal effect
[4] = target: Glutathione peroxidase 1 (Homo sapiens) (UniProt P07203); experiment: Primary qHTS Assay for Inhibitors of Recombinant Selenoprotein Glutathione Peroxidase 1 (GPX1) (AID 1845191); settings: recombinant GPX1, GR-coupled NADPH fluorescence, 15 min; series mostly up to 48.8 µM; note: nearly all actives have a fitted effect of over 65% in size
Chain of Glutathione peroxidase 1 (Homo sapiens) (P07203 whole entry, looked up): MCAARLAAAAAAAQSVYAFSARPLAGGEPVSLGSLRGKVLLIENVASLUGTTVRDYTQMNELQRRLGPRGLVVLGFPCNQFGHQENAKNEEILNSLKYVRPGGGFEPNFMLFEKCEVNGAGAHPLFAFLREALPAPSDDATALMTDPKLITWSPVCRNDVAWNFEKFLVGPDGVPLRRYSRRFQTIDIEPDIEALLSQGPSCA
In short: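 GR-coupled assay: compounds preincubated 30 min at room temperature with GPX1, then reaction started with CHP; final 10 nM GPX1, 1 mM GSH, 0.5 mM CHP, 0.5 mM NADPH, 100 nM GR, 0.01% BSA, pH 7.5 Tris buffer. NADPH fluorescence (340/450 nm) read at 0 and 15 min.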

[5] = target: Phospholipid hydroperoxide glutathione peroxidase GPX4 (Homo sapiens) (UniProt P36969); experiment: Primary qHTS Assay for Inhibitors of Recombinant Selenoprotein Glutathione Peroxidase 4 (GPX4) (AID 1845192); settings: recombinant GPX4, GR-coupled NADPH fluorescence, 15 min; series mostly up to 50 µM; note: nearly all actives have a fitted effect of over 65% in size
Chain of Phospholipid hydroperoxide glutathione peroxidase GPX4 (Homo sapiens) (P36969 whole entry, looked up): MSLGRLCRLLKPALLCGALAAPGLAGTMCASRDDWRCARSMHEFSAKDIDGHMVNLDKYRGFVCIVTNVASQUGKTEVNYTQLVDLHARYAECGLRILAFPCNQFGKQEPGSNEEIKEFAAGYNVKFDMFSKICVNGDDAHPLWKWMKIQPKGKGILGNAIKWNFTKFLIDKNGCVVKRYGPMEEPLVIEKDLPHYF
In short: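 GR-coupled assay: recombinant GPX4 preincubated 30 min with compound at room temperature; final 200 nM GPX4, 1 mM GSH, 0.5 mM cumene hydroperoxide, 0.5 mM NADPH, 100 nM GR, 0.01% BSA, pH 7.5 Tris. NADPH fluorescence (340/450 nm) read at 0 and 15 min.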

[6] = qHTS drug screen for cell cycle checkpoint inhibitors in PARPi-resistant BRCA-mutant ovarian cancer cell lines. (AID 1963452; calls by dose curve; note: potency is the fitted concentration of half-maximal effect); settings: PEO1/OlaR viability, CellTiter-Glo luminescence, 96 h; for Z-AUC: stronger effect = lower value
In short: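 PEO1, PEO4 and PEO1/OlaR ovarian cancer cells, 600 per well, exposed 96 h at 37C to a dilution series. Viability read by CellTiter-Glo luminescence, normalized to DMSO and empty wells; activity summarized as Z-AUC.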

[7] = measured here: PEO1 parental Z-AUC

SMILES	Potency [1]	Potency [2]	Potency [3]	Potency [4]	Potency [5]	Z-AUC [6]	Z-AUC [6, 7]	Z-AUC ([6]; measured here: PEO4 Z-AUC)	Potency [6]
C/C=C1\NC(=O)[C@H]2CSSCC/C=C\[C@H](CC(=O)N[C@H](C(C)C)C(=O)N2)OC(=O)[C@H](C(C)C)NC1=O	0.0104 µM (active)	0.0074 µM (active)	0.0066 µM (active)	inactive	–	–	–	–	–
COc1ccc(C(=O)N2CCN(C(=O)/C=C/c3ccc(Br)cc3)CC2)cc1	inactive	inactive	inactive	inactive	inactive	1.19 (inactive)	1.01	1.05	–
O=C(/C=C/c1cccnc1)NCCCCC1CCN(C(=O)c2ccccc2)CC1	inactive	0.0019 µM (active)	0.0047 µM (active)	inactive	inactive	–	-2.84	-2.61	43.6 nM (active)
COc1ccc2[nH]c(C(=O)N3CCC(CC(C)(C)O)CC3)cc2c1	inactive	inactive	inactive	inactive	inactive	0.0283 (inactive)	0.0965	0.395	–
Cn1cc(/C=C2\C(=O)Nc3cccnc32)c2ccccc21	29.4 µM (active)	5.25 µM (active)	8.33 µM (active)	inactive	inactive	1.01 (inactive)	0.388	-0.377	–
COc1ccnc2[nH]cc(C(=O)C(=O)N3CCN(C(=O)c4ccccc4)C[C@H]3C)c12	inactive	inactive	inactive	inactive	inactive	1.3 (inactive)	1.05	1.31	–
CCN(CC)CCNc1ccc(C)c2sc3ccccc3c(=O)c12	26.2 µM (active)	5.9 µM (active)	5.25 µM (active)	–	–	–	–	–	–
CSC[C@H]1CN(Cc2c[nH]c3c(N)ncnc23)C[C@@H]1O	inactive	inactive	inactive	inactive	inactive	–	–	–	–
COC(=O)/C=C/C(=O)OC	inactive	inactive	inactive	inactive	inactive	–	–	–	–
C[C@H](CCC(=O)O)[C@H]1CC[C@H]2[C@@H]3[C@@H](O)C[C@@H]4C[C@H](O)CC[C@]4(C)[C@H]3CC[C@]12C	inactive	inactive	inactive	–	inactive	0.396 (inactive)	1.43	1.41	–
N[C@@H](CCC(=O)O)C(=O)N[C@@H](Cc1c[nH]c2ccccc12)C(=O)O (H-Glu-Trp-OH)	inactive	inactive	inactive	inactive	inactive	1.08 (inactive)	0.582	0.474	–
CC1Cc2ccccc2N1C(=O)Cc1nc(N2CCOCC2)cc(=O)[nH]1 (stereo not given)	inactive	5.25 µM (active)	4.68 µM (active)	inactive	inactive	-1.34 (inactive)	-0.404	-0.574	–
